Screening results from PubChem BioAssay.
HepG2 viability – counter-screen for TGF-b inhibitors: cytotoxicity in HepG2 cells; AID 588856; 410,000 tested, 0.76% active; HepG2 CAGA-GFP viability, ATP luminescence, 18 h; Potency, µM (top dose mostly 46.1 µM), hits mostly cytotoxic
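HepG2 CAGA-GFP cells (1000/well, DMEM with 1% FBS) received compound, then TGF-beta at 500 pg/mL final, and were incubated 18 hours at 37 degrees C. Viability was read by CellTiter-Glo luminescence. Media-only wells were set as complete cell-killing and DMSO as no toxicity.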
TGFb inhibitor – TGF-b pathway inhibition; AID 588855; Potency, µM (top dose mostly 46.1 µM), hits mostly inhibitors; HepG2 CAGA-GFP TGF-b/SMAD3 reporter, GFP fluorescence, 18 h; TGF-beta stimulated, 500 pg/mL final; 410,000 tested, 1.2% active; further: nearly all actives have a fitted effect of over 65% in size
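TGF-beta reporter screen: HEPG2 CAGA-GFP, 1% FBS, 500 pg/mL TGF-beta final, 18 h; per-cell GFP summed per well; curves fitted and categorized by class.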
Nrf2 block – Nrf2 pathway inhibition; A549 ARE-Fluc reporter, luciferase luminescence, 18-24 h; Potency, µM (titrated, usually from 46 µM), hits mostly inhibitors; 360,000 tested, 2.1% active; AID 504444; further: nearly all actives have a fitted effect of over 60% in size
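Cells were seeded and rested 2 h, then exposed to compounds for 18-24 h. CellTiter-Fluor was read first as a viability measure. BugLite was added 15 min before the final luminescent read of ARE-luciferase activity in A549 cells.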
Nrf2 activator – activators of Nrf2 (ARE) signaling. AREc32 ARE-luciferase reporter (MCF7-derived line), luminescence, 24 h. Potency, µM (doses to about 46.1 µM), most hits filed as activators. 410,000 tested, 0.31% active; further: nearly all actives have a fitted effect of over 65% in size
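AREc32_Fluc, 1000 cells/well, OPTI-MEM + 5% FBS, o/n 37 deg C 5% CO2; 23 nL cpd by pin tool, 24 hr; Steady-Glo 30 min RT, luminescence.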
A549 tox – counter-screen for Nrf2 inhibitors: cytotoxicity in A549 cells; A549 ARE-Fluc cells, CellTiter-Fluor viability, 18-24 h; Potency, µM (top dose mostly 46 µM), actives largely listed as inhibitors; 390,000 tested, 0.16% active; AID 504648
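A549 ARE_Fluc cells in 5% FBS OPTI-MEM were exposed to compounds in concentration-response for 18-24 h at 37 deg C. Viability was read by CellTiter-Fluor fluorescence (Ex 405/Em 525) after 30 min, before the luciferase read.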
A number is an active result; n = inactive; u = inconclusive; x = no result shown; [ ] = dose if it differs, or a comment. Sampled rows, rich in hits. Any-hit rate of the full collection: about 3.6%. The call rests on the fitted dose curve; in most records, active means well fitted curve in the direction sought with a large enough effect; inconclusive means small, poorly fitted or top-dose-only effect, or another doubt; inactive means no such curve, though single readings can be large; an effect the other way counts as inactive or inconclusive.

SMILES	HepG2 viability	TGFb inhibitor	Nrf2 block	Nrf2 activator	A549 tox
COc1cc(C)c(Br)cc1S(=O)(=O)NCc1ccccc1	n	u	n	n	n
O=C(N/N=C/c1ccccc1O)NC12CC3CC(CC(C3)C1)C2	n	11µM	n	n	n
O=C(CC1CCCCC1)N1CCCC(c2nc(-c3ccc(S(=O)(=O)N4CCCC4)cc3)no2)C1 (centres undefined)	n	u	u	n	n
Cc1ccc(C)c(NC(=O)CN(C)C(=O)c2cccc(S(=O)(=O)N3CCN(Cc4ccccc4)CC3)c2)c1	n	n	12µM	n	n
O=C(CCN1CCc2ccccc21)c1ccc2c(c1)OCCO2	n	n	u	n	n
COc1ccc(C(=O)/C=C/C(=O)N(CC(=O)NC2CCCCC2)CC2CCCO2)c(O)c1 (centres undefined)	13µM	u	21µM	u	u
O=C(N/N=C/c1cccnc1)c1cccc(NC(=O)c2ccc(Cl)cc2)c1	n	n	18µM	n	n
CCCc1cc(=O)[nH]c(Nc2ccccc2O)n1	n	n	n	11.2µM	n
Fc1ccc(-c2nc3ccc(Cl)cn3c2Cc2ccccc2C(F)(F)F)cc1	n	13µM	x	n	x
CN1CCN(C(=O)c2ccc(CSc3nc4ccncc4n3Cc3ccc(F)cc3)cc2)CC1	n	n	n	n	n
O=[N+]([O-])c1ccc(Sc2cc[n+]([O-])c3ccccc23)c([N+](=O)[O-])c1	n	n	16.4µM	u	u
Cc1csc2ncnc(N3CCN(C(=S)Nc4ccc(C(F)(F)F)cc4)CC3)c12	n	u	25.9µM	n	n
O=C1NC[C@@H](c2ccccc2)OC(=O)[C@H](Cc2ccc(F)cc2)C/C=C\C[C@@H]1CC(=O)N(CCO)Cc1ccccc1	n	u	26µM	n	u
N=c1n(CCO)c2ccccc2n1CCOc1ccc(Cl)cc1Cl	11.2µM	u	n	n	n
O=C(NCC1CCN(Cc2ccccc2Cl)CC1)c1cc2ccc3cccnc3c2[nH]1	16µM	16µM	u	n	n
OC(c1ccccc1)(c1ccccc1)C1CCN(C(=S)NCCc2ccccc2)CC1	n	n	23µM	n	u
Cc1nc(CS(=O)(=O)c2ccc(Cl)cc2)cc(Sc2ccccc2Cl)n1	n	n	n	n	n
Clc1cccc(CSc2ccc(-c3cccs3)nn2)c1	n	n	n	n	n
CCOc1ccc(C(=O)Nc2c(C(=O)Nc3ccccc3F)oc3ccccc23)cc1OCC	n	n	n	n	n
CSc1nc2nccc(-c3ccc(Oc4ccccc4)cc3)n2n1	n	n	18.4µM	n	n
CCc1c(C)nc2[nH]nc(-c3ccccc3C)n2c1=O	n	n	x	n	n
O=C(Cc1ccc(S(=O)(=O)N2CCOCC2)s1)Nc1ccc(S(=O)(=O)N2CCCCC2)cc1	n	u	21µM	n	n
CNC(=O)C1CCC(Cn2c(=O)c3sccc3n(CC(=O)Nc3ccc(C)c(C)c3)c2=O)CC1 (centres undefined)	n	u	23.1µM	n	n
COc1cccc(CN2C(=NC(=O)C3CCCO3)SC3CS(=O)(=O)CC32)c1 (centres undefined)	n	n	x	n	x
CC(=O)NC(NC(=S)Nc1ccc(C)cc1C)C(Cl)(Cl)Cl (centres undefined)	n	n	n	n	n
SMILES	HepG2 viability	TGFb inhibitor	Nrf2 block	Nrf2 activator	A549 tox
COc1ccc(C(=O)/C=C/c2ccc(OC(=O)c3cc(OC)c(OC)c(OC)c3)cc2)cc1	n	n	n	u	n
CN(C)S(=O)(=O)c1ccc(S(=O)(=O)N2CCCC(C(=O)NC3CC3)C2)cc1 (centres undefined)	n	n	20.6µM	n	n
Cc1onc(-c2c(F)cccc2Cl)c1C(=O)c1ccccc1	n	n	n	n	n
Cc1cc(C(F)F)nn1CC(=O)NC1CCCC1	n	n	n	n	n
COc1ccc(/C=C2/SC(c3ccc(C)cc3)=NC2=O)cc1OC	n	n	u	n	n
CC(=O)OCC=C1CCC2C3CCC4=CC(=O)CCC4(C)C3C(O)CC12C (centres undefined)	n	n	n	n	n
Cn1cccc1C(=O)OCC(=O)NCc1ccc2c(c1)OCO2	n	n	u	n	n
COc1ccc(CN2CCn3nc(C(=O)NC(C)C)cc3C2=O)cc1	n	n	n	n	n
O=C(NCCCN1CCOCC1)c1cccc(S(=O)(=O)N2CCN(c3ccccc3)CC2)c1	n	u	n	n	n
O=C(CC1C(=O)N(c2ccccc2)C(=O)N1CCC1=CCCCC1)Nc1ccc(F)cc1 (centres undefined)	n	11.2µM	n	n	n
Cc1noc2ncnc(N3CCN(c4ccc(F)cc4)CC3)c12	n	n	7.3µM	n	n
Cc1ccc2[nH]c3c(=O)n(CC(=O)N(CCN(C)C)Cc4ccccc4)ncc3c2c1	n	11µM	n	n	n
N#Cc1c(NC(=O)c2ccccc2Cl)n(Cc2ccccc2)c2nc3ccccc3nc12	n	7.94µM	16.4µM	n	u
CCc1cccc(C)c1NC(=O)CSc1nnc(CCCOc2ccc(Cl)cc2Cl)n1C	n	u	16µM	n	n
Cc1cc(C(=O)NCCCN(C)C)c2ccccc2n1	n	n	n	n	n
O=C(NCC1CCN(Cc2ccc(F)cc2)CC1)C1CCCN(c2ncnc3c2nc2n3CCCCC2)C1 (centres undefined)	n	12.6µM	n	n	n
Cc1ccc(NC(=O)c2ccc([N+](=O)[O-])o2)c(C)c1	n	13µM	n	u	n
COc1cc(-c2cc(N)n(S(=O)(=O)c3ccc(F)cc3)n2)cc(OC)c1OC	n	n	u	n	n
CC(C)(C)C1(O)CC(C(F)(F)F)=NN1C(=O)CCCc1ccccc1 (centres undefined)	n	n	n	n	n
CCc1ccc(OCC(=O)NC(NC(=S)Nc2ccc(C)cc2C)C(Cl)(Cl)Cl)cc1 (centres undefined)	11µM	11µM	x	n	u
FC(F)(F)c1cccc(NC(=S)Nc2ccc(Cl)c(Cl)c2)c1	n	u	u	n	n
CCCC(=O)N1CCN(c2ccc(NC(=O)c3ccc(N4CCCC4)c([N+](=O)[O-])c3)cc2Cl)CC1	n	n	n	n	n
N#CCC(=O)Nc1ccc(C(=O)NNC(=S)NC2CCCCC2)cc1	n	n	n	n	n
Cc1ccc(/C=C/C(=O)OCC(=O)Nc2cccnc2Cl)o1	n	n	n	2.8µM	n
CC(C)OCCCNC(=O)c1ccc(NC(=O)C2CCCO2)cc1 (centres undefined)	n	n	n	n	n
SMILES	HepG2 viability	TGFb inhibitor	Nrf2 block	Nrf2 activator	A549 tox
CCOC(=O)N1CCC2(CC1)C(C(=O)C13CC4CC(CC(C4)C1)C3)C2(C#N)C#N (centres undefined)	n	n	n	n	n
C#CCOCCOCCOCCNc1nc(N2CCN(C(=O)Cn3cc(CCCN=C(N)N)nn3)CC2)nc(N2CCN(C(=O)Cn3cc(CC(C)O)nn3)CC2)n1 (centres undefined)	n	n	n	n	n
O=C(c1ccccc1)c1ccc(OCCCCN2CCCCC2)cc1	n	n	n	n	n
O=C(NC(NC(=S)Nc1cccc(Cl)c1)C(Cl)(Cl)Cl)OCc1ccccc1 (centres undefined)	11µM	6.3µM	16µM	n	u
CCCc1c(C(=O)N/N=C(\C)c2ccccn2)nnn1-c1nonc1N	10µM	n	x	n	x
O=C1c2[nH]nc(-c3ccccc3O)c2C(c2ccccc2F)N1Cc1cccnc1 (centres undefined)	n	n	n	n	n
Cc1ccc(C(=O)Nc2ccccc2N2CCCCC2)cc1[N+](=O)[O-]	n	u	11.6µM	n	n
